From PubChem BioAssay
Inconclusive results are not listed. Calls of active or inactive are those of the source. Cut-off read from the data, not from the text of the source, unless noted: active = response above about 15%; inactive = the rest.

Legend:
[1] = yeast TOR pathway RPL19A-GFP modulators, primary screen, cell-based, S. cerevisiae, multiplex flow cytometry (AID 1862; in the data active = percent of DMSO control GFP below about 86%;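 note: lower values mimic rapamycin by blocking the RPL19A rise seen in DMSO cells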); settings: S. cerevisiae RPL19A-GFP strain, flow cytometry fluorescence, 3 h; at 10 µM; stronger effect = lower value
[2] = modulators of MEP2-GFP levels in yeast, primary screen, S. cerevisiae, multiplex flow cytometry (AID 1867;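 active = GFP response, as percent of the DMSO control, above the screen-wide mean plus 3 SD, about 139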;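 note: median GFP channel fluorescence of barcode-gated MEP2-GFP cells measured by flow cytometry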); settings: S. cerevisiae MEP2-GFP strain, 3 h, at 10 µM, stronger effect = higher value, 100% means same as DMSO wells
[3] = modulators of CIT2-GFP expression in yeast, primary screen, S. cerevisiae, GFP fusion, multiplex flow cytometry (AID 1870;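 active = percent response above a set limit, the screen-wide mean plus 3 SD, cut at about 130% in these data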;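 note: barcoded CIT2-GFP strain pooled with four other GFP strains with rapamycin as positive control; median GFP fluorescence per well over plate mean of DMSO wells so 100% = DMSO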); settings: 3 h, at 10 µM, stronger effect = higher value
[4] = modulators of LAP4-GFP expression in yeast, primary screen, S. cerevisiae, multiplex flow cytometry (AID 1873;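 active = GFP signal, as percent of the solvent control, above the screen mean plus 3 SD, about 149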); settings: 3 h, at 10 µM, stronger effect = higher value
[5] = modulators of AGP1-GFP expression in yeast TOR pathway, primary screen, cell-based, multiplex flow cytometry, S. cerevisiae (AID 1887;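 active = GFP signal above the screen-wide mean plus 3 SD, that is over about 124.5% of the solvent control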;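 note: AGP1-GFP fusion strain of S. cerevisiae within a five-strain barcoded multiplex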); settings: 3 h, at 10 µM, stronger effect = higher value
[6] = inhibitors of CD8+ T cell-vesicle binding, pilot screen, LFA-1/ICAM-1 modulator project, MLPCN validation set, flow cytometry (AID 2523;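 active = response below a set limit, under 55% cells CD8-positive and vesicle-bound, and CD8 cells' 90th-percentile brightness under 279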;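 for vesicle binding response: mean PE anti-B7-1 fluorescence of CD8+ cells relative to row control; 100% = QL9-loaded vesicles with DMSO vehicle in the same plate row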); settings: 2C mouse CD8+ T cells, at 7 µM, stronger effect = lower value; double positive events: measured here: CD8+/vesicle+ event percentage
[7] = target: Integrin beta-1 (Homo sapiens) + Integrin alpha-4 (Homo sapiens) (UniProt P13612+P05556); assay: inhibition of HUTS-21 binding to VLA-4, pilot screen, VLA-4 allosteric modulator project, U937 cells, HUTS-21 mAb, flow cytometry, validation set (AID 2674;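 active = inhibition above 50%, about 3 SD of the validation set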;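 note: antibody binding induced by the VLA-4 ligand LDV present at three times its Kd; 0% = LDV ligand with antibody and no compound and 100% = antibody without LDV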); settings: HUTS-21 LIBS mAb binding, at 6.7 µM, stronger effect = higher value, binding induced by LDV ligand
[8] = superoxide lowering in aged yeast cells, pilot screen, validation compound set (AID 2706;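 active = superoxide response below 65% of plate, a cut near 3 SD across the whole screen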;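 note: yeast exposed to compound for one week at 30 degrees C before staining; 100% = mean of all compound wells on the same plate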); settings: S. cerevisiae aging, superoxide DHE fluorescence; at 10 µM; stronger effect = lower value
[9] = target: Beta-adrenergic receptor kinase 1 (Homo sapiens) (UniProt P25098); assay: GRK2 binders displacing RNA aptamer, biochemical, validation, human GRK2, bead flow cytometry (AID 488806;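 active = aptamer binding inhibition above 30%, about 3 SD of noise from non-fluorescent compounds; inactive = inhibition at or below 30%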); settings: bead-bound GRK2, FAM-aptamer displacement, at 10 µM, stronger effect = higher value
[10] = target: Beta-2 adrenergic receptor (Homo sapiens) (UniProt P07550); assay: beta2AR agonists driving receptor internalization, pilot screen, cell-based, FAP fluorogen, flow cytometry, validation set (AID 504459;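 active = percent response above 42, roughly 3 SD of non-fluorescent test compounds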;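 note: agonist-driven loss of surface beta2AR via internalization measured by FAP dye flow cytometry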); settings: Am2.2-beta2AR cells, FAP surface receptor flow cytometry; at 10 µM; stronger effect = higher value
[11] = target: AP-2 complex subunit beta (Homo sapiens) (UniProt P63010); assay: inhibitors of arrestin peptide binding to AP2, pilot screen, biochemical, validation set, GST-AP2 beads, flow cytometry (AID 504541;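 active = inhibition above 54%, about 3 SD of non-fluorescent compounds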;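 note: AP2 carries R879A mutation and is captured from E. coli lysate; bead-bound FITC arrestin peptide fluorescence measuring arrestin peptide binding to AP2; 0% = DMSO wells and 100% = excess unlabeled arrestin peptide control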); settings: FITC arrestin peptide, at 10 µM, stronger effect = higher value, AP2 beta2 appendage fragment, R879A mutant
[12] = yeast V-ATPase proton transport modulators, S. cerevisiae, pHLuorin, HTS validation (AID 504600);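 note: plate controls were DMSO for no effect and reference compound for full effect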; settings: S. cerevisiae pHLuorin cytosolic pH, at 10 µM, stronger effect = higher value
[13] = test system: anti-desmoglein-3 scFv antibody binding to human DSG3; assay: inhibitors of anti-DSG3 scFv binding to DSG3, pilot screen, biochemical, validation compound set, bead-based, flow cytometry (AID 588368;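 active = binding below the plate cutoff, the plate median minus 3 SD, with a reading above zero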;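 note: signal is the median channel fluorescence of bead-bound GFP antibody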); settings: Protein G beads, DSG3-Fc, scFv-GFP binding, at 10 µM, stronger effect = lower value
[14] = inhibitors of fungal efflux pumps CDR1, CDR2, MDR1, pilot screen, validation compound set, multiplex, phenotypic (AID 588506;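 active = efflux inhibition above 0.42, the validation set average plus 4 SD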;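 note: Nile Red retained in cells so higher fluorescence means more efflux inhibition; 0 = negative control wells and 1 = enniatin B 25 µM full block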); settings: S. cerevisiae pump-expressing triplex, Nile Red efflux flow cytometry; at 10 µM; stronger effect = higher value; the pumps come from Candida albicans
[15] = target: ATP-binding cassette sub-family B member 6 (Homo sapiens) (UniProt Q9NP58); assay: ABCB6 transporter inhibitors, pilot screen, K562-ABCB6 cells, flow cytometry, validation set (AID 588550;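 active = inhibition above the screen-wide mean plus 3 SD, about 51%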;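 note: 0% = DMSO wells and 100% = benzethonium chloride 70 µM positive control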); settings: K562-ABCB6 porphyrin accumulation, 1 h, at 10 µM, stronger effect = higher value
[16] = promoters of myeloid differentiation in arrested cells, primary screen, cell-based, GFP/MAC1 double positive, flow cytometry, validation set (AID 588685;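 active = differentiation response of at least 50%, scaled between solvent and reference control, from cells with both markers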;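 note: compound exposure lasts four days before antibody staining and flow analysis; 0% = DMSO wells and 100% = 5 µM fulvestrant positive control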); settings: ER-HoxA9 marrow cells, stronger effect = higher value, normalized: vehicle 0, fulvestrant 100

Sequence of AP-2 complex subunit beta (Homo sapiens) (P63010 whole entry, looked up, the tested form may be a part, one chain of several): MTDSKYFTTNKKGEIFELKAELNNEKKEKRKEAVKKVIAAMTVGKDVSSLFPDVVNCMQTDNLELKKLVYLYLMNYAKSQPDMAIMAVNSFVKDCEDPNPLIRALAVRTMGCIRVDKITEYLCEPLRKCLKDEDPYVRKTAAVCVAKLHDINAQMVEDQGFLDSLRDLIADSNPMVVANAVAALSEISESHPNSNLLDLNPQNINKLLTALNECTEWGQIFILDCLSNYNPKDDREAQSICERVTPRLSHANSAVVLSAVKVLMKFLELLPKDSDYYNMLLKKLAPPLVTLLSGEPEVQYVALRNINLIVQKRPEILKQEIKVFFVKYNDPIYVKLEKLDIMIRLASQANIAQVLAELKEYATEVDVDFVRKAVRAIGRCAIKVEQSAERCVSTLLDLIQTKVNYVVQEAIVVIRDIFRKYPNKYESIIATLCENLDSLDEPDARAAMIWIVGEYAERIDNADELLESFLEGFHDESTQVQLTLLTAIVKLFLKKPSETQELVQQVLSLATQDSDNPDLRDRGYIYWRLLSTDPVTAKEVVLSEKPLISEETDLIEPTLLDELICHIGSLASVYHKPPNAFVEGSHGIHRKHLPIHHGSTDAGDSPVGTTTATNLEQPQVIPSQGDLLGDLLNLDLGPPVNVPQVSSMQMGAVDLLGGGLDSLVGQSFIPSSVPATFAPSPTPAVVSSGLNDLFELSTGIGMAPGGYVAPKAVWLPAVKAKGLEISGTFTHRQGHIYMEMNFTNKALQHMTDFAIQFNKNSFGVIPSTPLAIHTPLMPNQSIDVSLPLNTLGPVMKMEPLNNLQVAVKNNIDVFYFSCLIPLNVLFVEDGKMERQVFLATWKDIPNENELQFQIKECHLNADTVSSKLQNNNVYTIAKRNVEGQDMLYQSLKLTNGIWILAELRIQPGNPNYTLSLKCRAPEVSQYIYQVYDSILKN
Sequence of ATP-binding cassette sub-family B member 6 (Homo sapiens) (Q9NP58 whole entry, looked up): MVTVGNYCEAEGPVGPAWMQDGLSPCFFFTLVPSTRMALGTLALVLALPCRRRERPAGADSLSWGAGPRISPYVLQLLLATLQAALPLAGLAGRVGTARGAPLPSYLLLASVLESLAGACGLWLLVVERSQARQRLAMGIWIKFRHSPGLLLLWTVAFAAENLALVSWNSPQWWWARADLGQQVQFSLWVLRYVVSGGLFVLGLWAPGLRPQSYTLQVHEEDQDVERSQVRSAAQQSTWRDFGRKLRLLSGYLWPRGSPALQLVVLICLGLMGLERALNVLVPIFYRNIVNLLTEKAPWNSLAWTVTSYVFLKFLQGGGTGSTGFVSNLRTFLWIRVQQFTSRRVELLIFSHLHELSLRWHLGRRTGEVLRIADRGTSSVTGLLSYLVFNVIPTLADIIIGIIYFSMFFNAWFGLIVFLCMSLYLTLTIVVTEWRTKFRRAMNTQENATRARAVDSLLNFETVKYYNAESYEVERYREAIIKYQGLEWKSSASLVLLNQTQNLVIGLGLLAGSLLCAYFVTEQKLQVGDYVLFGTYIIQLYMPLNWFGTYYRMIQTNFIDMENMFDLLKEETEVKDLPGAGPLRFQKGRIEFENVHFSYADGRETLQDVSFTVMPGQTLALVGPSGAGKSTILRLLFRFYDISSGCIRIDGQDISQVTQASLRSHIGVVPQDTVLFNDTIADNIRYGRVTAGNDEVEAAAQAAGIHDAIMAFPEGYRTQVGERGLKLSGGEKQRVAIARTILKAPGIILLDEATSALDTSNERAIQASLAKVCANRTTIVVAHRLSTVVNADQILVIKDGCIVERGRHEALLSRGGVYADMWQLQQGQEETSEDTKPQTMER
Sequence of Beta-2 adrenergic receptor (Homo sapiens) (P07550 whole entry, looked up): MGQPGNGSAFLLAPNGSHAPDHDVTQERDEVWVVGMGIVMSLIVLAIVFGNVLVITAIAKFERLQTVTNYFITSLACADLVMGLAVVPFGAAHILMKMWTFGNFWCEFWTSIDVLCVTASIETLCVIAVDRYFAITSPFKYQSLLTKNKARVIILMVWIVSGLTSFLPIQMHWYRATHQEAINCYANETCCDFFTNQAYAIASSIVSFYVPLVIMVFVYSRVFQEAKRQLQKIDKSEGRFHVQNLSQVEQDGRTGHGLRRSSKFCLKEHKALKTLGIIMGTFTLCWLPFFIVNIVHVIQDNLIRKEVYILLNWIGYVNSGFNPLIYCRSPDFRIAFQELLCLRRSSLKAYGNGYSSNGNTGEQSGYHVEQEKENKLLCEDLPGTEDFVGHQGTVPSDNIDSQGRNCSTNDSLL
Sequence of Beta-adrenergic receptor kinase 1 (Homo sapiens) (P25098 whole entry, looked up): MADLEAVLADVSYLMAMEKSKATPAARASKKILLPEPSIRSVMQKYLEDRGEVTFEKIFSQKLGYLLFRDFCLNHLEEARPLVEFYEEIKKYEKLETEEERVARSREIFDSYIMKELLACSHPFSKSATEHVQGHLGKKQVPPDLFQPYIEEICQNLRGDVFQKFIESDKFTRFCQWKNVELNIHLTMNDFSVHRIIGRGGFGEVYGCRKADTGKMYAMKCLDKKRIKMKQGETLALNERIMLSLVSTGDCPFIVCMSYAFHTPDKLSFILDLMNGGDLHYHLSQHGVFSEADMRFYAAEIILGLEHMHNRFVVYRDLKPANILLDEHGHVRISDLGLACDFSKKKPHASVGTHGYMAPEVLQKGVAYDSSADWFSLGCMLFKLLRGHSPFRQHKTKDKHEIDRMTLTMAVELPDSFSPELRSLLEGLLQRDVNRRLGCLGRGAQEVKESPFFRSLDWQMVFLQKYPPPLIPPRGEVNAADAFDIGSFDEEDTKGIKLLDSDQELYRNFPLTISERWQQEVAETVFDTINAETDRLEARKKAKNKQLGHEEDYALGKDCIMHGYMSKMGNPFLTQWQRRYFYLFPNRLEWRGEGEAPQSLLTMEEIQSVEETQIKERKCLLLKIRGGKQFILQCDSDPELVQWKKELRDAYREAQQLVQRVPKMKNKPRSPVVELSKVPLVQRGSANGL
Sequence of Integrin beta-1 (Homo sapiens) + Integrin alpha-4 (Homo sapiens) (P05556 whole entry, looked up): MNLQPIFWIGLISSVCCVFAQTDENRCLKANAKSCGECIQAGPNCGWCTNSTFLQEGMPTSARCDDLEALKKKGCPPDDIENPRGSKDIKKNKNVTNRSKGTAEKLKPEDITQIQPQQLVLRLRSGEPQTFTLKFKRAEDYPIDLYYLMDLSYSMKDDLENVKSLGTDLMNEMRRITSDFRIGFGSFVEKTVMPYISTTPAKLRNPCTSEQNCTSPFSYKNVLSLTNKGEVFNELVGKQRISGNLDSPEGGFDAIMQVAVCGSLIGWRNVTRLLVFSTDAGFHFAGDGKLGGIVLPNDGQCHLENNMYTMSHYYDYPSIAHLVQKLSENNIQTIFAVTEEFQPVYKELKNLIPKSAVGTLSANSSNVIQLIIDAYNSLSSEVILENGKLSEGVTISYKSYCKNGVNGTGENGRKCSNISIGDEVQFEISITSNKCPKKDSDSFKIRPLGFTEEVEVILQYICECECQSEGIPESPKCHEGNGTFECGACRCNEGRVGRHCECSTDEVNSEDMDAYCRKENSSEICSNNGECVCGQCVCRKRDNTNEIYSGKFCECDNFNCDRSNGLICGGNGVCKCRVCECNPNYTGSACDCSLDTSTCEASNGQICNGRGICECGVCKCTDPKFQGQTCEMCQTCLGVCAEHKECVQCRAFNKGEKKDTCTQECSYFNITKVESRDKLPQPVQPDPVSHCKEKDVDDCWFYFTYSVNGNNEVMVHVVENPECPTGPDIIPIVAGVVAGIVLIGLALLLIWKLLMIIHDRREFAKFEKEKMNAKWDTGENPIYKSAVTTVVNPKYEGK
Sequence of Integrin beta-1 (Homo sapiens) + Integrin alpha-4 (Homo sapiens) (P13612 whole entry, looked up): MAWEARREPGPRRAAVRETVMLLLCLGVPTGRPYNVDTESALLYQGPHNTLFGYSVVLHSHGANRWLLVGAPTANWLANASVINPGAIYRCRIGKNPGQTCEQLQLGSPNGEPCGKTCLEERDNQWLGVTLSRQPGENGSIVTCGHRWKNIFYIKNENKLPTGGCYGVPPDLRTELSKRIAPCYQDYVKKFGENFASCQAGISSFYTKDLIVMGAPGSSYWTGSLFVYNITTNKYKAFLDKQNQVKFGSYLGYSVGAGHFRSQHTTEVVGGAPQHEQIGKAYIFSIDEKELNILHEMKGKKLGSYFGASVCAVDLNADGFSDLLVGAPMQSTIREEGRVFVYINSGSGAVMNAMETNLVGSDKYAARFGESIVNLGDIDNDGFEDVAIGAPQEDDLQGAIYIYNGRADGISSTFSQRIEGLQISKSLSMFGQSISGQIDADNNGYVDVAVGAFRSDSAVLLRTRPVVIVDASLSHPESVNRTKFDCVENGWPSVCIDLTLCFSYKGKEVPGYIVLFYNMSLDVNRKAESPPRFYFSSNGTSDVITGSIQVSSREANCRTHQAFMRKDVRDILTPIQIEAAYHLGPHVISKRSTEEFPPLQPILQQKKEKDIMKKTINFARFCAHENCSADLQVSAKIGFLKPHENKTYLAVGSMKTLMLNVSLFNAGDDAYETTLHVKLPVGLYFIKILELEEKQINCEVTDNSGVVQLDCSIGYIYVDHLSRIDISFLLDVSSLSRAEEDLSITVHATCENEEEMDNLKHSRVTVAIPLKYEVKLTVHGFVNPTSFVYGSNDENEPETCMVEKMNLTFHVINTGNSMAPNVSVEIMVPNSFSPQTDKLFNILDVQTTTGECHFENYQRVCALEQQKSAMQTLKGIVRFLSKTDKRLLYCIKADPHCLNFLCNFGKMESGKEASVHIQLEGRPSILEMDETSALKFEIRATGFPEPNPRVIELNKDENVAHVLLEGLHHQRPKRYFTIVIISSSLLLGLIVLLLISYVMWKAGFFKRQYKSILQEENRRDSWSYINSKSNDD

Row | SMILES | percent of DMSO control GFP [1] | GFP response vs DMSO [2] | percent response of DMSO control [3] | GFP response vs DMSO [4] | GFP response, % of DMSO [5] | double positive events [6] | vesicle binding response [6] | inhibition [7] | superoxide response (% of plate) [8] | aptamer binding inhibition [9] | response [10] | inhibition [11] | response [12] | binding (% of control) [13] | efflux inhibition (fraction of control) [14] | inhibition [15] | differentiation response [16]
1 | O=C1c2ccccc2C(=O)N1/N=C/c1ccc(Oc2ccc([N+](=O)[O-])cn2)cc1 | 103% (inactive) | 107% (inactive) | 115% (inactive) | 92% (inactive) | 107% (inactive) | 56.2% | 38.7% (inactive) | 12% (inactive) | 106% (inactive) | 0% (inactive) | -4.65% (inactive) | 2.91% (inactive) | -3.15% (inactive) | 92.5% (inactive) | -0.01 (inactive) | -7% (inactive) | -7.57% (inactive)
2 | CN(C)c1ccc(Nc2c3c4c(cccc4n(C)c2=O)C(=O)c2ccccc2-3)cc1 | 99.3% (inactive) | 108% (inactive) | 111% (inactive) | 126% (inactive) | 108% (inactive) | 60.5% | 195% (inactive) | -0.27% (inactive) | 71% (inactive) | 0% (inactive) | -25.2% (inactive) | 16.7% (inactive) | -0.9% (inactive) | 93.8% (inactive) | -0.17 (inactive) | 3% (inactive) | -9.91% (inactive)
3 | CCc1ccc(/C=C2\Oc3cc(OC(=O)N4CCOCC4)ccc3C2=O)cc1 | 98.7% (inactive) | 99.6% (inactive) | 83.4% (inactive) | 125% (inactive) | 79.8% (inactive) | 64.9% | 164% (inactive) | 11.7% (inactive) | 173% (inactive) | 4% (inactive) | -17.4% (inactive) | -5.57% (inactive) | 1.83% (inactive) | 99.3% (inactive) | 0.29 (inactive) | 0% (inactive) | 6.83% (inactive)
4 | COc1ccc(CCN2C(=O)CSC2c2ccc(OC)c(OC)c2)cc1OC (stereo unspecified) | 102% (inactive) | 118% (inactive) | 87.2% (inactive) | 104% (inactive) | 95.7% (inactive) | 63.2% | 184% (inactive) | 9.13% (inactive) | 104% (inactive) | 2% (inactive) | -12.9% (inactive) | 8.66% (inactive) | -1.47% (inactive) | 100% (inactive) | 0.05 (inactive) | 1% (inactive) | 21.6% (inactive)
5 | CCCCCC(=O)O[C@]1(C(C)=O)CC[C@H]2[C@@H]3CCC4=CC(=O)CC[C@]4(C)[C@H]3CC[C@@]21C | 98.9% (inactive) | 95.6% (inactive) | 94.5% (inactive) | 108% (inactive) | 98.1% (inactive) | 60% | 153% (inactive) | -17.2% (inactive) | 105% (inactive) | 0% (inactive) | 6.12% (inactive) | 18.3% (inactive) | -0.4% (inactive) | 105% (inactive) | -0.155 (inactive) | 2% (inactive) | -0.18% (inactive)
6 | CCCCCC#CCC#CCC#CCC#CCCCC(=O)O | 106% (inactive) | 108% (inactive) | 103% (inactive) | 106% (inactive) | 116% (inactive) | 62.5% | 208% (inactive) | -3.67% (inactive) | 123% (inactive) | 62% (active) | -11.7% (inactive) | 26.9% (inactive) | 4.4% (inactive) | 90.5% (inactive) | 0.04 (inactive) | 2% (inactive) | -10.9% (inactive)
7 | Cc1cccc(Nc2ccccc2C(=O)O)c1C | 99.5% (inactive) | 102% (inactive) | 86.7% (inactive) | 114% (inactive) | 102% (inactive) | 65.8% | 236% (inactive) | 4.84% (inactive) | 87.1% (inactive) | -1% (inactive) | -5.24% (inactive) | -8.96% (inactive) | -29.3% (inactive) | 101% (inactive) | 0.08 (inactive) | 5% (inactive) | -12.9% (inactive)
8 | COc1ccccc1OCC(O)COC(N)=O (stereo unspecified) | 93.3% (inactive) | 131% (inactive) | 97.9% (inactive) | 82% (inactive) | 84.5% (inactive) | 62.5% | 133% (inactive) | 11.3% (inactive) | 101% (inactive) | 1% (inactive) | 1.55% (inactive) | -1.32% (inactive) | -1.8% (inactive) | 101% (inactive) | 0.01 (inactive) | 9% (inactive) | 3.28% (inactive)
9 | Cc1c2c(nc3c(C)cccc13)OC(C)C2 (stereo unspecified) | 105% (inactive) | 100% (inactive) | 112% (inactive) | 97.3% (inactive) | 103% (inactive) | 52% | 31.8% (active) | -3.57% (inactive) | 99.9% (inactive) | -2% (inactive) | -11.5% (inactive) | 2.14% (inactive) | 3.8% (inactive) | 97.6% (inactive) | 0.11 (inactive) | 3% (inactive) | -9.53% (inactive)
10 | CCc1ccc(CN(C)Cc2nc(Cc3ccccc3)no2)nc1 | 105% (inactive) | 99.6% (inactive) | 103% (inactive) | 112% (inactive) | 112% (inactive) | 59.8% | 160% (inactive) | 0.59% (inactive) | 101% (inactive) | 4% (inactive) | -25% (inactive) | 1.57% (inactive) | -11.6% (inactive) | 97.3% (inactive) | -0.04 (inactive) | -5% (inactive) | 14.7% (inactive)
11 | CCSC(SCC)[C@H](O)[C@@H](O)[C@H](O)[C@H](O)CO | 95.5% (inactive) | 113% (inactive) | 107% (inactive) | 74.8% (inactive) | 93.8% (inactive) | 58% | 218% (inactive) | 6.46% (inactive) | 114% (inactive) | 7% (inactive) | -7.81% (inactive) | 4.05% (inactive) | -1.88% (inactive) | 104% (inactive) | 0.3 (inactive) | 6% (inactive) | -2.46% (inactive)
12 | Cc1cn([C@H]2C[C@H](N=[N+]=[N-])[C@@H](CO)O2)c(=O)[nH]c1=O | 94.2% (inactive) | 138% (inactive) | 110% (inactive) | 82.5% (inactive) | 95.9% (inactive) | 61.7% | 179% (inactive) | 16.2% (inactive) | 88.8% (inactive) | 6% (inactive) | 2.53% (inactive) | -5.32% (inactive) | 9.2% (inactive) | 103% (inactive) | 0.05 (inactive) | 13% (inactive) | 14.7% (inactive)
13 | O=Cc1ccccc1Oc1ccccc1 | 93.3% (inactive) | 125% (inactive) | 115% (inactive) | 86.4% (inactive) | 90.3% (inactive) | 57.3% | 200% (inactive) | -14.9% (inactive) | 107% (inactive) | -5% (inactive) | -1.17% (inactive) | 32.8% (inactive) | -3.79% (inactive) | 107% (inactive) | 0.12 (inactive) | -2% (inactive) | 33.6% (inactive)
14 | CCCc1cc(=O)[nH]c(=S)[nH]1 | 99.1% (inactive) | 101% (inactive) | 96.5% (inactive) | 103% (inactive) | 107% (inactive) | 61.7% | 144% (inactive) | -2.43% (inactive) | 86.8% (inactive) | 0% (inactive) | -3.16% (inactive) | -5.08% (inactive) | 12.1% (inactive) | 101% (inactive) | 0.44 (active) | -3% (inactive) | -1.65% (inactive)
15 | CCn1c(SCC(=O)c2ccccc2)nc2ccccc2c1=O | 103% (inactive) | 108% (inactive) | 99.7% (inactive) | 115% (inactive) | 104% (inactive) | 60.3% | 176% (inactive) | -18.5% (inactive) | 110% (inactive) | -1% (inactive) | 0.7% (inactive) | 9.92% (inactive) | -1.15% (inactive) | 99.6% (inactive) | 0.53 (active) | 9% (inactive) | -14.8% (inactive)
16 | COc1ccc2c(c1)c(=O)oc1cc3occ(C(C)(C)C)c3cc12 | 103% (inactive) | 105% (inactive) | 103% (inactive) | 109% (inactive) | 108% (inactive) | 60% | 138% (inactive) | 9.95% (inactive) | 92.5% (inactive) | 0% (inactive) | -15.7% (inactive) | 42.4% (inactive) | 29.4% (active) | 93.8% (inactive) | 0.21 (inactive) | 0% (inactive) | -14.8% (inactive)
17 | C[C@]12CC[C@@H]3c4ccc(O)cc4CC[C@H]3[C@@H]1C[C@@H](O)[C@@H]2O[C@@H]1O[C@H](C(=O)O)[C@@H](O)[C@H](O)[C@H]1O | 90.6% (inactive) | 113% (inactive) | 108% (inactive) | 77% (inactive) | 104% (inactive) | 61.7% | 249% (inactive) | -10% (inactive) | 109% (inactive) | 4% (inactive) | -7.17% (inactive) | -6.28% (inactive) | -6.58% (inactive) | 105% (inactive) | 0.12 (inactive) | 8% (inactive) | -4.91% (inactive)
18 | Cc1ccc(-n2cc(CNCCN3CCOC3=O)c(-c3ccc(F)cc3)n2)cc1 | 103% (inactive) | 107% (inactive) | 108% (inactive) | 85% (inactive) | 96.5% (inactive) | 59.3% | 129% (inactive) | 9.63% (inactive) | 109% (inactive) | 2% (inactive) | -24.7% (inactive) | -0.44% (inactive) | -4.84% (inactive) | 104% (inactive) | -0.36 (inactive) | 4% (inactive) | -1.65% (inactive)
